Experimental data reported in PubChem BioAssay AID1159580 (chemical genetic matrix, 2015).
In all, about 5,500 compounds went through this assay and about 2,000 (36%) were called active. Not shown: some 18% with an inconclusive outcome. Cut-off read from the data, not from the text of the source: active = normalized growth mostly below about 0.91 (no sharp cut-off); inconclusive = no clear call, values can overlap the other calls; inactive = mostly above about 0.92. The list shows a part of the results.

Assay: chemical genetic growth profiling, strain panel (AID 1159580);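 note: tested at 20 µM; growth read once vehicle control cultures reached saturation at 30 °C; 1 = growth at the plate median or of vehicle wells; lower values mean less growth of the strain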
Details: growth OD

Measured: normalized growth

CCOC(=O)[C@H](CCc1ccccc1)N[C@@H](C)C(=O)N1[C@H](C(=O)O)C[C@@H]2CCC[C@@H]21
inactive: S. cerevisiae deletion strains, locus YJR075W, strain HOC1, active compounds read low 0.998 | S. cerevisiae deletion strains, locus YKL009W, strain mrt4, active compounds read low 1.01 | S. cerevisiae deletion strains, locus YKL068W, active compounds read low 1.02 | S. cerevisiae deletion strains, locus YKL085W, strain MDH1 (second series), active compounds read low 1.02 | S. cerevisiae deletion strains, locus YKL085W, strain MDH1, active compounds read low 1.02 | S. cerevisiae deletion strains, locus YKL160W, strain elf1, active compounds read low 0.981 | S. cerevisiae deletion strains, locus YKL190W, strain CNB1, active compounds read low 1.01 | S. cerevisiae deletion strains, locus YKR001C, strain vps1, active compounds read low 1.02 | S. cerevisiae deletion strains, locus YKR026C, strain gcn3, active compounds read low 0.98 | S. cerevisiae deletion strains, locus YKR091W, strain srl3, active compounds read low 0.985 | S. cerevisiae deletion strains, locus YLL001W, strain dnm1, active compounds read low 0.989 | S. cerevisiae deletion strains, locus YLL026W, active compounds read low 0.991 | S. cerevisiae deletion strains, locus YLL041C, strain sdh2, active compounds read low 0.982 | S. cerevisiae deletion strains, locus YLR027C, strain aat2, active compounds read low 0.992 | S. cerevisiae deletion strains, locus YLR039C, strain RIC1, active compounds read low 1.06 | S. cerevisiae deletion strains, locus YLR058C, strain SHM2, active compounds read low 1.01 | S. cerevisiae deletion strains, locus YLR102C, strain apc9, active compounds read low 1.02 | S. cerevisiae deletion strains, locus YLR113W, strain HOG1, active compounds read low 0.98 | S. cerevisiae deletion strains, locus YLR221C, strain rsa3, active compounds read low 1 | S. cerevisiae deletion strains, locus YLR258W, strain gsy2, active compounds read low 0.991 | S. cerevisiae deletion strains, locus YLR262C, strain YPT6 (second series), active compounds read low 0.967 | S. cerevisiae deletion strains, locus YLR262C, strain YPT6, active compounds read low 1.08 | S. cerevisiae deletion strains, locus YLR268W, strain sec22, active compounds read low 1.02 | S. cerevisiae deletion strains, locus YLR320W, strain mms22, active compounds read low 0.975 | S. cerevisiae deletion strains, locus YLR330W, strain CHS5, active compounds read low 1.01 | S. cerevisiae deletion strains, locus YLR342W, strain FKS1 (second series), active compounds read low 1.02 | S. cerevisiae deletion strains, locus YLR342W, strain FKS1, active compounds read low 0.989 | S. cerevisiae deletion strains, locus YLR357W, strain rsc2, active compounds read low 0.978 | S. cerevisiae deletion strains, locus YLR370C, strain arc18, active compounds read low 0.98 | S. cerevisiae deletion strains, locus YLR371W, strain rom2, active compounds read low 1.01 | S. cerevisiae deletion strains, locus YLR384C, strain iki3, active compounds read low 0.984 | S. cerevisiae deletion strains, locus YLR418C, strain cdc73, active compounds read low 1.06 | S. cerevisiae deletion strains, locus YML016C, strain PPZ1, active compounds read low 1.02 | S. cerevisiae deletion strains, locus YML032C, strain rad52, active compounds read low 1.02 | S. cerevisiae deletion strains, locus YML120C, strain ndi1, active compounds read low 0.993 | S. cerevisiae deletion strains, locus YML124C, strain tub3, active compounds read low 1.02 | S. cerevisiae deletion strains, locus YMR058W, strain fet3, active compounds read low 0.99 | S. cerevisiae deletion strains, locus YMR078C, strain ctf18, active compounds read low 1.03 | S. cerevisiae deletion strains, locus YMR125W, strain sto1, active compounds read low 0.976 | S. cerevisiae deletion strains, locus YMR129W, active compounds read low 0.979 | S. cerevisiae deletion strains, locus YMR205C, strain PFK2, active compounds read low 0.981 | S. cerevisiae deletion strains, locus YMR223W, strain ubp8, active compounds read low 1.02 | S. cerevisiae deletion strains, locus YMR231W, strain pep5, active compounds read low 0.978 | S. cerevisiae deletion strains, locus YMR263W, strain SAP30, active compounds read low 1.02 | S. cerevisiae deletion strains, locus YMR307W, strain GAS1, active compounds read low 1.04 | S. cerevisiae deletion strains, locus YNL067W, strain RPL9B, active compounds read low 1.01 | S. cerevisiae deletion strains, locus YNL071W, strain lat1, active compounds read low 0.975 | S. cerevisiae deletion strains, locus YNL128W, strain TEP1, active compounds read low 1 | S. cerevisiae deletion strains, locus YNL153C, strain GIM3, active compounds read low 1.01 | S. cerevisiae deletion strains, locus YNL183C, strain NPR1, active compounds read low 0.968 | S. cerevisiae deletion strains, locus YNL209W, strain ssb2, active compounds read low 0.981 | S. cerevisiae deletion strains, locus YNL233W, strain BNI4, active compounds read low 1 | S. cerevisiae deletion strains, locus YNL248C, strain rpa49, active compounds read low 0.986 | S. cerevisiae deletion strains, locus YNL250W, strain rad50, active compounds read low 1.03 | S. cerevisiae deletion strains, locus YNL271C, strain bni1, active compounds read low 1.02 | S. cerevisiae deletion strains, locus YNL298W, strain CLA4, active compounds read low 1.03 | S. cerevisiae deletion strains, locus YNL307C, strain MCK1, active compounds read low 1.02 | S. cerevisiae deletion strains, locus YNL322C, strain KRE1 (second series), active compounds read low 0.982 | S. cerevisiae deletion strains, locus YNL322C, strain KRE1, active compounds read low 1.01 | S. cerevisiae deletion strains, locus YNR049C, strain mso1, active compounds read low 0.985 | S. cerevisiae deletion strains, locus YNR052C, strain pop2, active compounds read low 1.01 | S. cerevisiae deletion strains, locus YOL006C, strain TOP1, active compounds read low 1.03 | S. cerevisiae deletion strains, locus YOL012C, strain htz1 1.2 | S. cerevisiae deletion strains, locus YOL147C, strain pex11, active compounds read low 1.01 | S. cerevisiae deletion strains, locus YOR001W, strain rrp6, active compounds read low 0.997 | S. cerevisiae deletion strains, locus YOR061W, strain CKA2, active compounds read low 1.01 | S. cerevisiae deletion strains, locus YOR069W, strain VPS5, active compounds read low 1 | S. cerevisiae deletion strains, locus YOR070C, strain gyp1, active compounds read low 0.991 | S. cerevisiae deletion strains, locus YOR080W, strain dia2, active compounds read low 0.982 | S. cerevisiae deletion strains, locus YOR083W, strain WHI5, active compounds read low 0.984 | S. cerevisiae deletion strains, locus YOR106W, strain vam3, active compounds read low 1.01 | S. cerevisiae deletion strains, locus YOR136W, strain idh2, active compounds read low 1.02 | S. cerevisiae deletion strains, locus YOR144C, strain elg1, active compounds read low 1.02 | S. cerevisiae deletion strains, locus YOR184W, strain ser1, active compounds read low 1.03 | S. cerevisiae deletion strains, locus YOR231W, strain MKK1, active compounds read low 0.983 | S. cerevisiae deletion strains, locus YOR265W, strain rbl2, active compounds read low 0.979 | S. cerevisiae deletion strains, locus YOR270C, strain vph1, active compounds read low 1.03 | S. cerevisiae deletion strains, locus YOR290C, strain snf2, active compounds read low 0.988 | S. cerevisiae deletion strains, locus YOR316C, strain cot1, active compounds read low 1.02 | S. cerevisiae deletion strains, locus YPL051W, strain arl3, active compounds read low 0.987 | S. cerevisiae deletion strains, locus YPL055C, strain LGE1, active compounds read low 1.02 | S. cerevisiae deletion strains, locus YPL078C, strain atp4, active compounds read low 0.977 | S. cerevisiae deletion strains, locus YPL106C, strain sse1, active compounds read low 0.988 | S. cerevisiae deletion strains, locus YPL240C, strain hsp82, active compounds read low 0.984 | S. cerevisiae deletion strains, locus YPL241C, strain CIN2, active compounds read low 0.999 | S. cerevisiae deletion strains, locus YPL256C, strain CLN2, active compounds read low 0.973 | S. cerevisiae deletion strains, locus YPR119W, strain clb2, active compounds read low 1.01 | S. cerevisiae deletion strains, locus YPR141C, strain kar3, active compounds read low 1.03 | S. cerevisiae deletion strains, locus YPR163C, strain tif3, active compounds read low 1.01 | S. cerevisiae deletion strains, locus YPR167C, strain met16, active compounds read low 1.02 | S. cerevisiae deletion strains, strain wtn01, active compounds read low 1.02 | S. cerevisiae strains, strain wild type, active compounds read low 1.01
